This note sets out measurements from PubChem BioAssay (NCI).

Test in all cases: NCI-60 one-dose screen, 48 h (100 = growth as untreated, 0 = no growth, -100 = all killed)
Common to all, as to details: 10 µM unless noted

For experiment [1], the system named is SR leukemia.
Experiment [2] deals with RPMI-8226 leukemia.
The test system of experiment [3] is OVCAR-8 ovarian.
The subject of experiment [4] is OVCAR-5 ovarian.
Experiment [5] concerns OVCAR-4 ovarian.
The test system of experiment [6] is SK-OV-3 ovarian.
Experiment [7] deals with IGROV1 ovarian.
Experiment [8] deals with OVCAR-3 ovarian.
Experiment [9] relates to HS 578T breast.
For experiment [10], the system named is NCI/ADR-RES ovarian.
In experiment [11] the test system is T-47D breast.
Experiment [12] concerns BT-549 breast.
Experiment [13] has as its system MDA-MB-435 melanoma.
The test system of experiment [14] is SW-620 colon.
Experiment [15] relates to MCF7 breast.
Experiment [16] deals with HCT-116 colon.
In experiment [17] the test system is HCC-2998 colon.
Experiment [18] concerns KM12 colon.

Compounds without any hit were thinned out: in the full panel of roughly 83,000, 20% have a hit.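 How to read the values: 0–100, growth inhibition (40 = 60% inhibited); 0, no net growth; -100 to 0, cell death (-40 = 40% of starting cells died; -100 = all dead).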 A number with no mark means an inactive call. Active and inactive are the calls of the source. The calls were made as follows: active = growth percent below 10; inactive = the rest.

Turning to `COc1cc(OC)c2c(c1)c1nc3cc(C)c(C)cc3nc1n2CCN(C)C`, the growth in [1] was 49.4%; in [2], 65.2%; in [3] it was 79.3%; in [4], 105%; in experiment [5], 87.8%; in [6], 93.7%. Moreover, the growth was 87.2% in [7]; 109% in experiment [8]; 91.9% in experiment [9]; 82% in [10]; 74.3% in experiment [11]; 97.4% in experiment [12]. The growth in [13] was 91.7%; in experiment [14], 66%; in [15] it was 66.2%; in experiment [16], 69.7%; in experiment [17], 93.9%; in experiment [18], 86.3%.

Consider `C#Cc1cccc(NC(=O)C2CCCN(C(=O)CCl)C2)c1` (configuration not stated), for which the growth was 10.9% [8.25 µM] in [1]; 64.4% [8.25 µM] in experiment [2]; 30.1% [8.25 µM] in [3]; 78.8% [8.25 µM] in experiment [4]; 68.9% [8.25 µM] in experiment [5]; 89.8% [8.25 µM] in experiment [6]. The growth in [7] is -72% [8.25 µM] (active); in experiment [8] it was 5.16% [8.25 µM] (active); in experiment [9] it was 85.6% [8.25 µM]; in experiment [10], 93.2% [8.25 µM]; in experiment [11], 84.2% [8.25 µM]; in experiment [12] it was 55.1% [8.25 µM]. The growth in experiment [13] was 43.8% [8.25 µM]; in [14], 20.5% [8.25 µM]; in [15], 59.1% [8.25 µM]; in experiment [16], 13% [8.25 µM]; in experiment [17], 97.2% [8.25 µM]; in experiment [18], 94.7% [8.25 µM].

Turning to `Cc1ccncc1C(=O)O`, the growth in [1] is 120%; in experiment [2] it was 108%; in experiment [3], 95.5%; in experiment [4], 94.7%; in experiment [5], 96%; in experiment [6] it was 137%. Moreover, the growth is 99.6% in experiment [7]; 101% in [8]; 96.5% in experiment [9]; 96.8% in experiment [10]; 107% in [11]; 99.8% in [12]. The growth in experiment [13] was 101%; in experiment [14], 97.3%; in [15], 101%; in experiment [16] it was 107%; in [17], 116%; in experiment [18], 98.6%.

Consider `COc1ccc(-c2n/c(=C\c3c(O)[nH]c4ccc(OC)cc34)cc3c2=Nc2ccccc2-3)cc1`, for which the growth in [1] was 7.13% (active); in experiment [2] it was -38.5% (active); in experiment [3], 11.8%; in [4], 135%; in experiment [5], -42.1% (active); in experiment [6] it was 114%. Also, the growth in [7] was 98.3%; in experiment [8], -57.5% (active); in experiment [9], 26.1%; in [10] it was 4.41% (active); in experiment [11] it was 93%; in [12], -20.1% (active). The growth was 3.6% (active) in experiment [13]; 0.413% (active) in experiment [14]; -22.7% (active) in [15]; -72.6% (active) in experiment [16]; 22.7% in [17]; 8.66% (active) in experiment [18].

For `c1ccc2[nH]c(-c3ccc(Nc4nc(N5CCCCC5)nc(N5CCOCC5)n4)cc3)nc2c1`, the growth in experiment [1] is 9.79% (active); in [2], 2.47% (active); in [3] it was 45.7%; in experiment [4], 73.9%; in [5], 61.2%; in experiment [6], 22.5%. For the same molecule, the growth is 51.3% in [7]; 10.9% in [8]; -12.6% (active) in [9]; 45.6% in experiment [10]; 23.4% in experiment [11]; 23.1% in experiment [12]. The growth was -27.3% (active) in [13]; 5.3% (active) in experiment [14]; 3.49% (active) in experiment [15]; 9.65% (active) in experiment [16]; -1.07% (active) in experiment [17]; 14.3% in [18].

Regarding `CC1=NN(c2ccc(S(=O)(=O)O)cc2Cl)C(=O)C1`, the growth was 113% in [1]; 104% in experiment [2]; 99.9% in [3]; 94.3% in experiment [4]; 102% in [5]; 105% in experiment [6]. Also, the growth in experiment [7] is 105%; in experiment [8], 158%; in [9], 131%; in [10], 98.9%; in experiment [11], 97.8%; in experiment [12], 116%. Besides, the growth in [13] is 107%; in experiment [14], 107%; in experiment [15] it was 94.4%; in experiment [16] it was 93%; in experiment [17] it was 83.1%; in experiment [18] it was 137%.

Turning to `Cn1c(=O)c2c(ncn2CCC(=O)Nc2ccc(F)cc2)n(C)c1=O`, the growth in [1] is 105%; in [2], 97.2%; in [3], 108%; in experiment [4], 103%; in experiment [5], 111%; in [6], 85%. The growth is 112% in [7]; 107% in [8]; 103% in [9]; 106% in experiment [10]; 94.1% in experiment [11]; 90.3% in [12]. The growth is 110% in experiment [13]; 106% in experiment [14]; 100% in experiment [15]; 87.7% in experiment [16]; 115% in experiment [17]; 103% in experiment [18].

Consider `CC1(C)C(=O)CC[C@]2(C)[C@H]3C(=O)C=C4[C@@H]5C[C@@](C)(C(=O)NCCNCCN)CC[C@]5(C)CC[C@@]4(C)[C@]3(C)CC[C@@H]12`, for which the growth in experiment [1] is 20%; in experiment [2], 91.1%; in experiment [3], 99.6%; in experiment [4], 108%; in [5] it was 105%; in experiment [6], 104%. In addition, the growth in [7] was 96.4%; in [8], 104%; in experiment [9], 97.5%; in experiment [10], 102%; in experiment [11], 82%; in [12], 91.7%. Further, the growth in experiment [13] is 101%; in experiment [14] it was 102%; in experiment [15], 90.6%; in experiment [16] it was 83.2%; in experiment [17], 101%; in experiment [18], 98.7%.

For the molecule `C[C@H]1[C@@H]2[C@H]3CC[C@@H]4[C@@]5(C)Cc6c([nH]c7ccccc67)C(C)(C)[C@@H]5CC[C@@]4(C)[C@]3(C)CC[C@]23CO[C@]1(C)[C@@H](C(=O)/C=C/c1ccccn1)C3`, the growth is 55.6% in experiment [1]; 62.5% in experiment [2]; 63.3% in experiment [3]; 108% in [4]; 83.7% in experiment [5]; 112% in experiment [6]. The growth is 106% in [7]; 96.2% in [8]; 87.7% in experiment [9]; 100% in [10]; 65% in experiment [11]; 87.1% in [12]. Besides, the growth in experiment [13] was 83.8%; in experiment [14] it was 95.9%; in experiment [15], 69.2%; in experiment [16] it was 46.4%; in experiment [17], 103%; in experiment [18], 93.2%.
